Laboratory results from PubChem BioAssay AID588432 (Broad Institute, 2011).

Assay: luciferase inhibitors in kinase-free ADP detection – biochemical, luminescence, cherry-pick, set 04, artefact control for Dyrk1A inhibitor project, dose response (AID 588432)
Conditions: ADP-Glo luminescence without kinase, luciferase artifact; series mostly up to 12 µM; activity change, negative = inhibition: at the top concentration;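 active means luciferase inhibitors whose fitted dose curve gives a half-maximal potency within ten times the top tested dose; inconclusive means flat curve with 30 to 70% inhibition, or a poor fit; inactive means the rest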

Activity change, negative = inhibition, inactive:
Cc1ccsc1CN(C)c1ncnc2ccc(-c3ccoc3)cc12 -6.33%, c1csc(CNc2ncnc3ccc(-c4ccc5c(c4)OCO5)cc23)n1 1.31%, CCN(Cc1cccs1)c1ncnc2ccc(-c3ccc4c(c3)OCO4)cc12 4.36%, Clc1ccc(CNc2ncncc2-c2ccc3c(c2)OCO3)cc1 4.88%, CN(Cc1nccs1)c1ncnc2ccc(-c3ccc4c(c3)OCO4)cc12 3.29%, CCOC(=O)c1ccc(-c2ccc3ncnc(N(C)Cc4sccc4C)c3c2)o1 3.89%, Brc1cc(Br)cc(CNc2nccc(-c3ccc4c(c3)OCO4)n2)c1 5.61%, c1coc(CCNc2ncnc3ccc(-c4ccc5c(c4)OCO5)cc23)c1 -5.27%, Cn1ccc2cc(-c3ccc4ncnc(NCc5ccc6c(c5)OCO6)c4c3)ccc21 3.02%, Cn1ccc2cc(-c3ccc4ncnc(NCc5cccc(F)c5)c4c3)ccc21 5.33%, c1cncc(CNc2cc(-c3ccc4c(c3)OCO4)ncn2)c1 -0.561%, CN(C)c1ccc(-c2nccc(NCc3cccs3)n2)cc1 -2.05%, Clc1cc(Cl)cc(CNc2ncncc2-c2ccc3c(c2)OCO3)c1 4.88%, CS(=O)(=O)CCNCc1ccc(-c2ccc3ncnc(Nc4ccc(OCc5cccc(F)c5)c(Cl)c4)c3c2)o1 3.19%, c1csc(CCNc2ncnc3ccc(-c4ccc5c(c4)OCO5)cc23)c1 0.153%, Clc1ccc(CNc2nccc(-c3ccc4cn[nH]c4c3)n2)cc1Cl 3.81%, Brc1ccc(CNc2nccc(-c3ccc4c(c3)OCO4)n2)cc1Br -2.75%, c1cncc(CNc2ccnc(-c3ccc4cn[nH]c4c3)n2)c1 -1.39%, Cc1ccc(CN(C)c2ncnc3ccc(-c4ccc5c(c4)OCO5)cc23)o1 -3.45%, Clc1ccc(CNc2cc(-c3ccc4c(c3)OCO4)ncn2)cc1 5.18%, Cc1c(-c2ccnc(NCc3cccnc3)n2)sc(=O)n1C 2.54%, Clc1cccc(-c2ccc3ncnc(NCc4ccc5c(c4)OCO5)c3c2)c1 5.1%, Cc1ccc(CNc2ncnc3ccc(-c4ccoc4C)cc23)o1 1.44%, c1cncc(CNc2ccnc(-c3ccc4[nH]ncc4c3)n2)c1 4.93%, Clc1ccc(CNc2nccc(-c3ccc4[nH]ncc4c3)n2)cc1Cl -1.76%, Clc1ccc(CNc2nccc(-c3ccc4c(c3)OCO4)n2)cc1Cl 4.9%, c1csc(CNc2ncnc3ccc(-c4ccc5c(c4)OCO5)cc23)c1 3.72%, COc1cc(-c2ccc3ncnc(NCCc4cnc[nH]4)c3c2)cc(OC)c1OC -4.12%, COc1ccc(-c2ccnc(NCc3ccc(Cl)c(Cl)c3)n2)cc1OC 1.42%, c1cncc(CNc2ncncc2-c2ccc3c(c2)OCO3)c1 -1.1%, Cc1nc(CNc2ncnc3ccc(-c4ccc5c(c4)OCO5)cc23)cs1 0.942%, Cc1nc(CNc2ncnc3ccc(-c4ccoc4)cc23)cs1 2.58%, Cc1ccsc1CN(C)c1ncnc2ccc(-c3ccc(CO)o3)cc12 -3.09%, Cc1c(-c2ccnc(NCc3ccc(Cl)cc3)n2)sc(=O)n1C 3.38%
